# Assay outcomes deposited in PubChem BioAssay by National Center for Advancing Translational Sciences (NCATS).
# HT1080NT lethal = kills 2HG-producing HT-1080-NT fibrosarcoma cells; HT-1080-NT fibrosarcoma viability, CellTiter-Glo ATP luminescence, 48 h; Potency, µM (highest dose often 46.1 µM), for inactives: at the top dose activity, negative = less viability, usual class: cytotoxic; 360,000 tested, 1.6% active;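 also: NT is the 2HG producing partner of a matched IDH1 knockdown line; 0% = DMSO-treated cells and -100% = media-only wells without cells; nearly all actives have a fitted effect of over 55% in size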
#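 Toxicity toward the 2HG-producing NT line was scored as %Activity, normalised to DMSO and no-cell wells, from CellTiter-Glo luminescence after 48 hours' treatment.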
# SW480 rereplic = inducers of DNA re-replication in SW480 colon cancer cells | SW480 DNA re-replication, Hoechst DNA content imaging, 48 h | Potency, µM (highest dose often 46.1 µM), for inactives: at the top dose re-replication activation, usual class: activators | 340,000 tested, 1.8% active; also: % of control where 0% means no effect; nearly all actives have a fitted effect of over 55% in size
#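 DNA re-replication was detected as more nuclei of elevated Hoechst intensity after 48 hr exposure to compound (23 nL pinned per well of 250 cells).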
# HT1080 IDH1KD tx = toxicity to HT-1080 IDH1 knockdown cells (counter line); HT-1080 IDH1 knockdown viability, ATP luminescence, 48 h; Potency, µM (titrated, usually from 46.1 µM), inactives show at the top dose activity, negative = toxicity, most hits filed as cytotoxic; 360,000 tested, 2% active;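 also: 0% = DMSO wells and -100% = cell-free medium wells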
#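 Viability of IDH1-knockdown HT-1080 fibrosarcoma cells was assessed by CellTiter-Glo after 48 h at 37 °C with titrated compound; concentration-effect curves were classified by fit quality and response size.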
# KB-V1 MDR tox = kills drug-selected multidrug resistant KB-V1 cells; KB-V1 MDR cells viability, CellTiter-Glo, 72 h; Potency, µM (top dose mostly 46.1 µM), hits mostly cytotoxic; 400,000 tested, 3.4% active; AID 1347076; also: % is scaled to controls: 0 for no effect and ±100 for the full control effect; nearly all actives have a fitted effect of over 60% in size
#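 Cytotoxicity via CellTiter-Glo luminescence after 72 h compound exposure at 37 degrees C. Cells: drug-selected KB-V1 line, DMEM phenol-red free plus 10% FBS. Compounds tested at multiple concentrations; normalized data fitted to concentration-effect curves.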
# KB-3-1 cytotox = kills parental KB-3-1 adenocarcinoma cells; KB-3-1 viability, CellTiter-Glo ATP luminescence, 72 h; Potency, µM (highest dose often 46.1 µM), actives largely listed as cytotoxic; 400,000 tested, 1.4% active; AID 1347075; also: % is scaled to controls: 0 for no effect and ±100 for the full control effect; nearly all actives have a fitted effect of over 60% in size
#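 Cytotoxicity measured as CellTiter-Glo luminescence after 72 h at 37 C. Compound titrations were pinned onto drug-naive KB-3-1 parental adenocarcinoma cells grown in DMEM with 10% FBS, and normalized data fitted to concentration-response curves.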
# MCF10A rereplic = inducers of DNA re-replication in MCF 10A breast cells; Potency, µM (highest dose often 46.1 µM), for the others: at the top dose activity, positive = re-replication, hits mostly activators; MCF 10A DNA re-replication, Hoechst nuclear intensity, 48 h; 350,000 tested, 2.9% active; also: % of control where 0% means no effect; nearly all actives have a fitted effect of over 50% in size
# An asterisk follows results filed as active; i = inactive; ? = inconclusive; · = no result given; [ ] = another dose, or the depositor's remark. Rows were chosen to be rich in hits. Some 7.9% of all compounds tested hit in one or more screens of this group. Calls follow the shape of the dose curve; as a rule, active = well fitted curve in the direction sought with a large enough effect; inconclusive = small, poorly fitted or top-dose-only effect, or another doubt; inactive = no such curve, though single readings can be large; an effect the other way counts as inactive or inconclusive. Potency is read from the fitted curve at half-maximal effect.
SMILES,HT1080NT lethal,SW480 rereplic,HT1080 IDH1KD tx,KB-V1 MDR tox,KB-3-1 cytotox,MCF10A rereplic
CC(c1cccs1)N(Cc1ccco1)C(=O)Nc1ccc(Cl)c(Cl)c1 (stereo not given),-17%,?,-25%,16µM*,i,?
CCCc1nc2ccccc2c(C(=O)OCC(=O)Nc2cccc(S(=O)(=O)N3CCOCC3)c2)c1CC,?,11%,?,?,?,?
Cc1c(C(=O)OC/C(O)=C(\C#N)c2nc3ccccc3[nH]2)oc2ccc(Br)cc12,0%,2%,0%,i,i,10%
O=C(/C=C/c1ccccc1Cl)c1cccnc1,?,?,?,?,i,5.8µM*
COc1cc(C2Oc3ccccc3C=C2[N+](=O)[O-])cc(OC)c1OC (stereo not given),5.8µM*,?,5.8µM*,?,?,?
CN(Cc1cccc2cnccc12)C(=O)CCc1nnc(CCc2ccccc2)o1,10%,2%,-11%,?,i,21%
COc1ccc(Nc2nc(-c3c[nH]c4ccccc34)cs2)cc1,4%,?,14%,i,?,16µM*
Cc1cccc(NC(=S)NCCO)c1C,18%,-15%,15%,i,i,-3%
CN(NS(=O)(=O)c1ccc(Br)cc1)c1nc(C(F)(F)F)nc2ccccc12,?,5%,18µM*,?,?,16%
CC(=O)c1c(C(C)=O)c(C)n(-c2nc(-c3ccc(Br)cc3)c(C)s2)c1C,-6%,?,-15%,?,?,16%
C=CCNc1nc(N)c(C(=C(C#N)C#N)c2ccc(Br)cc2)s1,-23%,21µM*,?,18µM*,?,?
COc1ccc(-c2nnc3ccc(SCC(=O)N4CCCCCC4)nn23)cc1OC,-3%,-4%,-2%,i,i,5%
CCCn1c(=N)c(C(=O)NCc2cccnc2)cc2c(=O)n3cccc(C)c3nc21,·,·,·,?,i,·
CC(=O)N1CCN(CC(=O)Nc2ccccc2Sc2ccc(Cl)cc2)CC1,2%,2%,-4%,5.8µM*,?,9%
O=C(c1ccccc1)c1nn(-c2ccc(Cl)cc2)c(=O)cc1C(F)(F)F,18µM*,?,21µM*,18µM*,?,12µM*
N#Cc1ccc(/C=C/C(=O)c2cccnc2)cc1,?,-28%,?,?,i,7.3µM*
CCC(=O)Nc1ccc(S(=O)(=O)N2CCN(c3ccc(F)cc3)CC2)cc1,-6%,0%,2%,?,i,-3%
COc1cccc2c1O/C(=N\O)C(C(=O)Nc1ccc(C)cc1)C2 (stereo not given),?,?,15µM*,i,4.1µM*,18µM*
O=C(c1ccccc1)N1CCN(Cc2ccccc2)CC1,21%,17%,-7%,i,i,13µM*
COC(=O)CSc1[nH]c2ccccc2c1[N+](=O)[O-],-3%,-3%,-2%,i,i,15µM*
Cc1c(C(=O)NCc2ccccn2)oc2c(Cl)cccc12,6%,0%,0%,8.2µM*,i,12%
CCN(Cc1ccccc1)S(=O)(=O)c1ccc(F)c(C(=O)Nc2cc(C(F)(F)F)ccc2Cl)c1,·,·,·,i,i,·
CCOc1ccc(C2CC(=O)NC3=C2C(=O)CCC3)cc1 (stereo not given),8%,-4%,6%,i,i,-2%
COCCn1c(=NC(=O)c2ccc3c(c2)OCCO3)sc2cc(S(N)(=O)=O)ccc21,-16%,8%,-18%,i,i,?
O=C1NC2(CCCCC2)C(=O)N1c1ccccc1,11%,-2%,4%,i,i,-6%
SMILES,HT1080NT lethal,SW480 rereplic,HT1080 IDH1KD tx,KB-V1 MDR tox,KB-3-1 cytotox,MCF10A rereplic
COc1ccc(CCNC(=O)CSc2ccc3ccccc3c2)cc1OC,1%,-3%,2%,23µM*,i,5%
CN(C(=O)COC(=O)c1ccccc1Nc1ccccc1)c1c(N)n(Cc2ccccc2)c(=O)[nH]c1=O,?,10%,?,i,?,?
Cc1ccc(/C=C2/NC(=O)N(Cc3ccc(Br)cc3)C2=O)o1,-9%,?,2%,i,i,16µM*
O=C(CSc1nnnn1-c1ccccc1)N1CCc2ccccc2C1,5%,-4%,3%,15µM*,i,21%
O=C(CSCCc1ccccn1)Nc1ccccn1,3%,-2%,-5%,i,?,24%
COc1ccc(-c2csc3ncnc(Nc4ccccc4)c23)cc1,·,·,·,i,i,·
COc1cc2ncnc(NCc3ccc(C)o3)c2cc1OC,0%,-9%,0%,i,i,-2%
COc1cc(-c2cccc([C@H]3[C@@H]4C=CC[C@@H](C)[C@@H]4C(=O)N3Cc3ccccc3)c2)cc(OC)c1OC,?,3%,?,i,i,7.3µM*
Cn1c(=O)c2c(nc(N3CCN(c4ccccn4)CC3)n2Cc2ccc(Cl)cc2Cl)n(C)c1=O,8%,-6%,25%,0.65µM*,i,0%
O=c1c2c(nc(NCCO)n1CC1CCCCC1)-c1ccccc1CC21CCCC1,?,18%,?,?,?,23µM*
COc1ccc2nc3c(cc2c1)c(NC(=O)C1CCCO1)nn3CC(C)C (stereo not given),-8%,?,0%,i,i,7%
Cc1ccc(NS(=O)(=O)c2ccc(-c3cnc(C4CC4)o3)cc2)c(C)c1,?,9.2µM*,0.82µM*,2.6µM*,2.1µM*,0.73µM*
CC(C)Cc1nnc(NC(=O)Nc2ccccc2)s1,-23%,10%,-29%,?,i,?
O=C(COc1ccc2c(c1)CCC2)N1CCc2ccccc21,-11%,?,-3%,i,i,26µM*
COc1cc(/C=C(\NC(=O)c2ccccc2)C(=O)NCC(=O)O)c([N+](=O)[O-])cc1OC,19%,2%,10%,i,i,-74%
COc1ccccc1CCC(=O)Nc1cccc(S(=O)(=O)N2CCCCCC2)c1,-3%,-3%,4%,?,i,?
COc1cc(NC(=O)Cn2nc(C(F)(F)F)c3c2CCC3)cc(OC)c1OC,·,·,·,i,16µM*,·
CC(C)c1ccccc1NC(=S)NCCCn1ccnc1,8%,-52%,10%,i,i,0.73µM*
CCc1ccc(NC(=S)N2CCC(NC(=O)c3ccccc3)CC2)cc1,5%,0%,2%,i,i,18µM*
